Reference: PubChem BioAssay
Calls of active or inactive are those of the source.

Tests used:
[1] = system: Wnt5a (protein binding on small-molecule microarray); experiment: small molecules binding Wnt5a protein – biophysical, small-molecule microarray, 635/667 nm fluorescence, primary screen (AID 1142); conditions: 635 nm fluorescence, higher = more signal;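 further: fluorescence read at 667 nm with signal to noise per printed feature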
[2] = ATP-based viability of Huh7 replicon cells – cell-based, CellTiter-Glo luminescence, basal, 48 h, cytotoxicity control for HCV replication inhibitor project, primary screen (AID 1143); conditions: higher = more signal, called active from +8 up or from −8 down;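 further: Huh7 hepatoma cells carrying a hepatitis C replication reporter with no stimulus; test concentration not given here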
[3] = basal CRE-LacZ reporter activity in PC12 – cell-based, unstimulated, primary screen (AID 1145); conditions: no forskolin, luminescence, 4.5 h, higher = more signal, called active from +8 up or from −8 down
[4] = forskolin-driven CRE-LacZ activity in PC12 – cell-based, CRE-LacZ reporter, forskolin-stimulated, primary screen (AID 1146); conditions: luminescence, 4.5 h, higher = more signal, called active from +8 up or from −8 down;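 further: PC12 cells with 6xCRE LacZ reporter stimulated by forskolin 10 µM; beta-galactosidase reporter signal reflecting CREB driven transcription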
[5] = target: Streptavidin (Streptomyces avidinii) (UniProt P22629); experiment: compounds binding control protein streptavidin – biophysical, small-molecule microarray, 635/667 nm fluorescence, artefact control for SMM compound annotation, primary screen (AID 1147); conditions: higher = more signal;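 further: signal reflects streptavidin binding to arrayed compounds as a control protein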
Streptavidin (Streptomyces avidinii), sequence (P22629 whole entry, looked up): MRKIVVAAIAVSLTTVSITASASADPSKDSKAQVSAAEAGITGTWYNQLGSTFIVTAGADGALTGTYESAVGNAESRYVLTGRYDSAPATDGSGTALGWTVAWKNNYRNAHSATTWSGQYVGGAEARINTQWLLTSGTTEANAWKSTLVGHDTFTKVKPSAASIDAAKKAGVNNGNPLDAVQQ

[6] = probe aInhba binding on compound microarray – biochemical, small-molecule microarray, 635/667 nm fluorescence, primary screen (AID 1148); conditions: higher = more signal;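 further: score merges 667nm spot fluorescence with signal-to-noise for antibody binding to printed compounds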
Torsin-1A (Homo sapiens) [7] = target: Torsin-1A (Homo sapiens) (UniProt O14656); experiment: TOR1A wild-type binding on microarray – cell lysate, small-molecule microarray, lysate, 635/667 nm, primary screen (AID 1149); conditions: COS7 hTOR1A-WT lysate, 635 nm fluorescence, higher = more signal
Torsin-1A (Homo sapiens), sequence (O14656 whole entry, looked up): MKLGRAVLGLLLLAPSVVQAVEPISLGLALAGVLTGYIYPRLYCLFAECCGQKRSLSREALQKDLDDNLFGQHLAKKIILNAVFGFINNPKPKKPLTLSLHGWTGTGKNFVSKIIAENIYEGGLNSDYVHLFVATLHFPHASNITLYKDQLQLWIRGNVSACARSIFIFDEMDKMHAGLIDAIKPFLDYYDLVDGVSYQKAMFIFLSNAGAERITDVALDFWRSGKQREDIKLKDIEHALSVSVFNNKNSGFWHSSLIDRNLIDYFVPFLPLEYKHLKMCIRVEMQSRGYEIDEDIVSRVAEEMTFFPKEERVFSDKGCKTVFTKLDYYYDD

Torsin-1A (Homo sapiens) [8] = target: Torsin-1A (Homo sapiens) (UniProt O14656); experiment: torsin A mutant lysate binding on microarrays – cell lysate, small-molecule microarray, COS7 lysate, 635/667 nm fluorescence, primary screen (AID 1150); conditions: COS7 hTOR1A mutant lysate, 635 nm fluorescence, higher = more signal;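 further: score pools 667 nm emission and signal to noise measuring lysate protein binding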
[9] = system: Sonic hedgehog protein (Shh); experiment: Sonic hedgehog microarray binding compounds – biochemical, small-molecule microarray, 635/667 nm fluorescence, primary screen (AID 1151); conditions: 635 nm fluorescence, higher = more signal;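 further: Shh protein binding to compounds spotted on small-molecule microarray slides; score combines spot fluorescence intensity with signal-to-noise across triplicate slides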
[10] = optical density shifts of acrAB sulA E. coli – strain DRC41, OD650, 48 h, E. coli filamentation inducer project, primary screen (AID 1152); conditions: higher = more signal, called active from +8 up or from −8 down;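 further: E. coli MC1000 strain DRC41 lacking acrAB efflux pump and sulA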
[11] = probe aLefty1 binding on compound microarray – biochemical, small-molecule microarray, 635/667 nm fluorescence, primary screen (AID 1153); conditions: higher = more signal;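 further: score merges spot fluorescence with signal-to-noise ratio from the scanned slide images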
[12] = plasmodial surface anion channel blockers, osmotic lysis – cell-based, P. falciparum Indochina, OD700, 1 h, primary screen (AID 1154); conditions: P. falciparum Indochina infected RBC osmotic lysis, higher = more signal, called active from +8 up or from −8 down
[13] = plasmodial surface anion channel blockers, osmotic lysis – cell-based, P. falciparum Indochina, OD700, 2 h, primary screen (AID 1155);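 further: lysis reports solute entry through the parasite surface anion channel PSAC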; conditions: P. falciparum Indochina infected erythrocytes, higher = more signal, called active from +8 up or from −8 down
[14] = changes in parasitized red cell lysis, either direction – P. falciparum Indochina, OD700, 3 h, PSAC antagonist project, primary screen (AID 1156); conditions: P. falciparum-infected erythrocytes, osmotic lysis, higher = more signal, called active from +8 up or from −8 down
[15] = plasmodial surface anion channel blockers, osmotic lysis – cell-based, P. falciparum Indochina, OD700, 18 h, primary screen (AID 1157); conditions: P. falciparum Indochina infected erythrocytes, osmotic lysis OD700, 18 h; higher = more signal, called active from +8 up or from −8 down
[16] = S6 kinase pathway phospho-S6 level changes – cell-based, A549, cytoblot, luminescence, serum-stimulated, primary screen (AID 1158); conditions: 5 h, higher = more signal;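 further: serum-stimulated A549 lung adenocarcinoma cells; signal is phosphorylated S6 detected by cytoblot immunostaining with HRP secondary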
[17] = target: NADPH oxidase 2 (Homo sapiens) (UniProt P04839); experiment: compounds shifting NOX2 Amplex Red fluorescence – cell-based, HEK293-NOX2, PMA-stimulated, NOX inhibitor project, primary screen (AID 1159); conditions: 45 min, higher = more signal, called active from +8 up or from −8 down; further: test concentration not given here
NADPH oxidase 2 (Homo sapiens), sequence (P04839 whole entry, looked up): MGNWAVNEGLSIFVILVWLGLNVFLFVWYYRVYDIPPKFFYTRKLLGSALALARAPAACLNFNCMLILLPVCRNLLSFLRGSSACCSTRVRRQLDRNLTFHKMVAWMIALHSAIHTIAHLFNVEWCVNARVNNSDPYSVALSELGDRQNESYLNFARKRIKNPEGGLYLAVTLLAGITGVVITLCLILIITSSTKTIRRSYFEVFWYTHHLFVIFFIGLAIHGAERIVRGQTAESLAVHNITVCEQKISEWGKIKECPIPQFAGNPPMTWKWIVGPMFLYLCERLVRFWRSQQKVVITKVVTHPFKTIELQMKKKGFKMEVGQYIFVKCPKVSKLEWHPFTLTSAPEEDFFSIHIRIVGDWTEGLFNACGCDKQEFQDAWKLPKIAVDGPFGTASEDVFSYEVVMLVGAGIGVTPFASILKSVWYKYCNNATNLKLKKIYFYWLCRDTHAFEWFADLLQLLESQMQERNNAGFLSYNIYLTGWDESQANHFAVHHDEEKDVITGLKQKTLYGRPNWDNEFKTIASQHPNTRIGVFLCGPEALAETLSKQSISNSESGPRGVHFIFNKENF

[18] = target: NADPH oxidase 4 (Homo sapiens) (UniProt Q9NPH5); experiment: compounds shifting NOX4 Amplex Red fluorescence – cell-based, HEK293-NOX4, tetracycline-induced, NOX inhibitor project, primary screen (AID 1160); conditions: HEK293-NOX4, Amplex Red H2O2 fluorescence, 45 min; higher = more signal, called active from +8 up or from −8 down
NADPH oxidase 4 (Homo sapiens), sequence (Q9NPH5 whole entry, looked up): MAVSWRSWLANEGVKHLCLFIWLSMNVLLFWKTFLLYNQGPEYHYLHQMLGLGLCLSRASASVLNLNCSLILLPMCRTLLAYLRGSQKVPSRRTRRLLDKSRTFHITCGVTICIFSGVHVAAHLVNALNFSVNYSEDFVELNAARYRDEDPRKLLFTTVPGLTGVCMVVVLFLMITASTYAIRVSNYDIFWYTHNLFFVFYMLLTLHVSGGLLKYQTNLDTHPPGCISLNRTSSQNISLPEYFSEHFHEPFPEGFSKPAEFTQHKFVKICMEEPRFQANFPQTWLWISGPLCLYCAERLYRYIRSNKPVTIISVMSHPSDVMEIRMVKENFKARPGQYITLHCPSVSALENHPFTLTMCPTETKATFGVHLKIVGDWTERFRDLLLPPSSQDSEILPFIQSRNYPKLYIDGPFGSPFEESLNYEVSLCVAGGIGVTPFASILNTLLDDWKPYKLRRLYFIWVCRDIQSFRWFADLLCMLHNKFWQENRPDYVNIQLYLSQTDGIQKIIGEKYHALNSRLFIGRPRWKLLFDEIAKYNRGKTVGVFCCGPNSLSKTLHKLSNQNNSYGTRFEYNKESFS

[19] = target: NADPH oxidase 5 (Homo sapiens) (UniProt Q96PH1); experiment: compounds shifting NOX5 Amplex Red fluorescence – cell-based, HEK293-NOX5, NOX inhibitor project, primary screen (AID 1161); conditions: HEK293-NOX5, ionomycin, 45 min, higher = more signal
NADPH oxidase 5 (Homo sapiens), sequence (Q96PH1 whole entry, looked up): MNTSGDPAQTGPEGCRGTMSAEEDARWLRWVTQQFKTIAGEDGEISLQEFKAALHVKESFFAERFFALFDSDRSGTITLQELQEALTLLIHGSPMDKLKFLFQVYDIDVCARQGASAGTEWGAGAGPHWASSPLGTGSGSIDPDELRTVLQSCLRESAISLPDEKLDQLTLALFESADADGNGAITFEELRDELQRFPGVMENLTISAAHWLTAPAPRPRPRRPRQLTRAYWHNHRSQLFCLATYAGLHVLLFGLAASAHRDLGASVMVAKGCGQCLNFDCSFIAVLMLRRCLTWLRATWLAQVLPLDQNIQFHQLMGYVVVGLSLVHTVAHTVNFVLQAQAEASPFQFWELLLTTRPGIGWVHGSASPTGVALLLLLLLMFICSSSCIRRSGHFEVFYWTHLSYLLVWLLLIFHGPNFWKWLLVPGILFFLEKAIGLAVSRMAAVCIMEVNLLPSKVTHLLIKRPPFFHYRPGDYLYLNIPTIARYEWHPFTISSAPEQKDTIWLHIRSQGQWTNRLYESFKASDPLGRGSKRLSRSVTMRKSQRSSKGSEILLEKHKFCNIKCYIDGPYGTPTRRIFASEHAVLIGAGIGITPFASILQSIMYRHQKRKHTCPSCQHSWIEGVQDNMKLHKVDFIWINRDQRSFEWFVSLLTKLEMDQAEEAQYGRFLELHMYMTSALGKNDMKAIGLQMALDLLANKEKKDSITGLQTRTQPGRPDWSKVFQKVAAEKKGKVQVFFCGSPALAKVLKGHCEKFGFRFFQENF

[20] = compound effects on lung adenocarcinoma cell viability – A549, calcein-AM fluorescence, 48 h, basal, profiling panel (AID 1162); conditions: higher = more signal; further: test concentration not given here

Row | Structure (SMILES) | composite z-score [1] | z-score [2] | z-score [3] | z-score [4] | composite z-score [5] | composite z-score [6] | composite z-score (Torsin-1A (Homo sapiens) [7]) | composite z-score (Torsin-1A (Homo sapiens) [8]) | composite z-score [9] | z-score [10] | composite z-score [11] | z-score [12] | z-score [13] | z-score [14] | z-score [15] | z-score [16] | z-score [17] | z-score [18] | z-score [19] | z-score [20]
1 | C=C(COC)C(=O)CC[C@H](OC(=O)c1ccccc1-c1ccccc1C(=O)O)c1ccccc1OCCO | 0.032 | -0.828 (inactive) | 0.844 (inactive) | 0.122 (inactive) | 0.0456 | -0.0021 | 0.241 | -0.063 | 1.2 | 0.832 (inactive) | -0.196 | 4.88 (inactive) | 0.673 (inactive) | 2.51 (inactive) | 0.65 (inactive) | -0.541 | 2.1 (inactive) | 0.0678 (inactive) | -1.57 | 0.341
2 | C[N+](C)(C)CCCCNC(=O)[C@@H]1C[C@@H]2C(=O)NCC(=O)N2[C@@H]1c1cccc(OCCO)c1 | 0.857 | -1.08 (inactive) | -0.939 (inactive) | -0.689 (inactive) | 0.461 | 0.124 | 1.87 | 1.1 | 2.16 | 1.78 (inactive) | -0.221 | 2.68 (inactive) | -1.12 (inactive) | -2.75 (inactive) | -1.98 (inactive) | 0.855 | -1.42 (inactive) | -0.57 (inactive) | 0.766 | 1.59
3 | O=C(O)[C@H]1C[C@H]2C(=O)N[C@@H](Cc3ccccc3)C(=O)N2[C@H]1c1ccc(O)cc1 | 0.0525 | -0.423 (inactive) | 0.826 (inactive) | -0.83 (inactive) | -0.0681 | 0.0228 | 0.563 | 0.458 | 1.24 | 0.763 (inactive) | -0.0162 | 2.03 (inactive) | -0.0251 (inactive) | -7.14 (inactive) | -0.139 (inactive) | 0.432 | 1.53 (inactive) | 1.42 (inactive) | 2.01 | -0.315
4 | C[N+](C)(C)CCCC[C@@H]1NC(=O)[C@H]2C[C@@H](C(=O)NCCCCCN)[C@@H](c3cccc(OCCO)c3)N2C1=O | 0.165 | -1.18 (inactive) | 0.0124 (inactive) | -1 (inactive) | 1.04 | 0.147 | 0.918 | 1.7 | -0.197 | 2.36 (inactive) | 0.857 | 1.76 (inactive) | 0.858 (inactive) | -1.26 (inactive) | 0.57 (inactive) | -0.0325 | 1.03 (inactive) | -0.833 (inactive) | 2.24 | -0.013
5 | CC(C)C(=C=CC[C@@H](O)c1ccc(CO)o1)CCO | 0.502 | -0.105 (inactive) | 0.681 (inactive) | -1.82 (inactive) | -0.294 | -0.0986 | 1.65 | 0.289 | 1.48 | 1.38 (inactive) | -0.147 | 1.95 (inactive) | 0.236 (inactive) | 0.311 (inactive) | 0.0124 (inactive) | -0.109 | 1.62 (inactive) | 1.64 (inactive) | 1.49 | 2.76
6 | Cc1ccc(N2C(=O)c3ccccc3[C@](C)(C(=O)NCC(F)(F)F)[C@@H]2c2ccc(CO)cc2)nc1 | -0.318 | -1.01 (inactive) | 0.234 (inactive) | -1.31 (inactive) | -0.763 | -0.179 | -1.08 | -0.727 | -1.46 | 1.49 (inactive) | -0.147 | 0.57 (inactive) | 0.253 (inactive) | -0.317 (inactive) | 0.127 (inactive) | 0.654 | -0.103 (inactive) | -1.56 (inactive) | 1.22 | 0.708
7 | C=CCC(OC(C)=O)[C@@H]1[C@@H](N(Cc2cccc3ccccc23)C(=O)Cc2ccc(OC)cc2)c2cc(OCCCO)ccc2N1C(=O)Cc1ccc(OC)cc1 (stereo not given in full) | -0.143 | -0.627 (inactive) | 1.78 (inactive) | -1.2 (inactive) | 0.131 | -0.0986 | 0.271 | -0.482 | 0.0188 | 2.17 (inactive) | 0.051 | 1.62 (inactive) | 0.317 (inactive) | 0.119 (inactive) | 0.506 (inactive) | 0.623 | 0.459 (inactive) | -0.451 (inactive) | 2.4 | 1.25
8 | CC(CO)N1C(=O)[C@@H]2C3C(=O)OCCC/C=C\[C@H]3OC23C=CCN(Cc2ccccc2)C(=O)[C@@H]13 (stereo not given in full) | -0.146 | -0.182 (inactive) | -0.753 (inactive) | -0.954 (inactive) | -1.03 | -0.31 | -0.462 | -0.276 | 0.194 | 2.52 (inactive) | -0.24 | 0.38 (inactive) | -0.999 (inactive) | -0.513 (inactive) | -0.899 (inactive) | 0.467 | 0.456 (inactive) | -0.322 (inactive) | 1.36 | 1.59
